These results are taken from PubChem BioAssay (NCI).

Experiment [1] in a line: NCI Yeast Anticancer Drug Screen. Data for the rad50 strain (AID 155).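 Also: 0% = growth of vehicle-only cultures of the same strain.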 To be noted: S. cerevisiae rad50 strain growth inhibition, hits give high values. In outline: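 A DNA repair-deficient yeast mutant serves as the test organism; compound-induced growth inhibition is calculated against vehicle-treated cells.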
A short description of experiment [2]: NCI Yeast Anticancer Drug Screen. Data for the mec2-1 strain (AID 157). To be noted: S. cerevisiae mec2-1 strain, hits give high values. In outline: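 Using mec2-1 yeast: add compound, measure growth, express inhibition versus vehicle-treated cultures.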
A short description of experiment [3]: NCI Yeast Anticancer Drug Screen. Data for the sgs1 mgt1 strain (AID 161).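 Also: 0% = growth of cultures given vehicle only.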 To be noted: S. cerevisiae sgs1 mgt1 strain, hits give high values. Summed up:
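Compounds are added to genetically altered yeast, and growth is compared with cultures given vehicle alone to give percent inhibition.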

Experiment [4] can be described thus: NCI Yeast Anticancer Drug Screen. Data for the cln2 rad14 strain (AID 165).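 Also: 0% = growth equal to vehicle treated cultures.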 To be noted: S. cerevisiae cln2 rad14 strain, hits give high values. In outline:
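Yeast strain cln2 rad14, bearing defects in cell cycle control and DNA repair, serves as the test system; values reflect growth inhibition compared with vehicle.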

Experiment [5] is described as follows: NCI Yeast Anticancer Drug Screen. Data for the bub3 strain (AID 167). As to conditions: S. cerevisiae bub3 mutant strain, hits give high values. Summed up: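 Inhibition values come from growth of compound-treated mutant yeast normalised to vehicle-treated controls.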
Experiment [6] can be described thus: NCI Yeast Anticancer Drug Screen. Data for the mlh1 rad18 strain (AID 175). As to conditions: S. cerevisiae mlh1 rad18 strain growth inhibition, hits give high values. In outline: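 Steps: expose repair-defective yeast to compound; measure growth; express inhibition against vehicle-treated controls.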
[7] abbreviates: at 5.0 µM (retest, dose inferred, filed as 0.5).
The mark [8] stands for this setting: at 50.0 µM (retest, dose inferred, filed as 5.0).

This is part of a sample that, as a whole, favours compounds with a hit. Of some 79,000 tested, about 15% had one in any assay. A number with no mark means an inactive call. Calls of active or inactive are those of the source. Rule as the data show it: active = growth inhibition above about 70%; inactive = the rest.

For `O=C(CC1(O)C(=O)Nc2c(Cl)cc(Cl)cc21)c1ccc(Cl)cc1` (configuration not stated), the growth inhibition in experiment [1] (setting [7]) was 0%; in experiment [1] (setting [8]) it was 87% (active); in experiment [1] (at 50.0 µM) it was 85% (active); in experiment [2] (setting [7]), -1%; in experiment [2] (setting [8]) it was 91% (active); in experiment [2] (at 50.0 µM), 70.3% (active). Also, the growth inhibition in experiment [3] (setting [7]) was 3%; in experiment [3] (setting [8]) it was 98% (active); in experiment [3] (at 50.0 µM), 81% (active); in experiment [4] (setting [7]), -3%; in experiment [4] (setting [8]) it was 96% (active); in experiment [4] (at 50.0 µM), 82.5% (active). In addition, the growth inhibition was -3% in experiment [5] (setting [7]); 93% (active) in experiment [5] (setting [8]); 71.5% (active) in experiment [5] (at 50.0 µM); -1% in experiment [6] (setting [7]); 97% (active) in experiment [6] (setting [8]); 93.8% (active) in experiment [6] (at 50.0 µM).
With `Cn1cc(NC(=O)c2cc(NC(=O)CCCCCCCC(=O)Nc3cc(C(=O)Nc4cc(C(=O)NCCC(=N)N)n(C)c4)n(C)c3)cn2C)cc1C(=O)NCCC(=N)N`, the growth inhibition in experiment [1] (setting [7]) is 82% (active); in experiment [1] (setting [8]), 96% (active); in experiment [1] (at 50.0 µM), 86.8% (active); in experiment [2] (setting [7]) it was 84% (active); in experiment [2] (setting [8]), 98% (active); in experiment [2] (at 50.0 µM), 89.8% (active). Moreover, the growth inhibition in experiment [3] (setting [7]) was 73% (active); in experiment [3] (setting [8]), 98% (active); in experiment [3] (at 50.0 µM), 90.2% (active); in experiment [4] (setting [7]) it was 28%; in experiment [4] (setting [8]), 91% (active); in experiment [4] (at 50.0 µM), 82% (active). Moreover, the growth inhibition was 88% (active) in experiment [5] (setting [7]); 98% (active) in experiment [5] (setting [8]); 88.2% (active) in experiment [5] (at 50.0 µM); 85% (active) in experiment [6] (setting [7]); 98% (active) in experiment [6] (setting [8]); 88.8% (active) in experiment [6] (at 50.0 µM).
Turning to `CC(C)(C)c1ccc(CN2CCN(C(c3ccccc3)c3ccc(Cl)cc3)CC2)cc1` (configuration not stated), the growth inhibition in experiment [1] (setting [7]) is 20%; in experiment [1] (setting [8]), 52%; in experiment [1] (at 50.0 µM), 15.7%; in experiment [2] (setting [7]), 5%; in experiment [2] (setting [8]), 17%; in experiment [2] (at 50.0 µM), 1.45%. Besides, the growth inhibition in experiment [3] (setting [7]) was 27%; in experiment [3] (setting [8]), 81% (active); in experiment [3] (at 50.0 µM), -10.8%; in experiment [4] (setting [7]), -4%; in experiment [4] (setting [8]), 21%; in experiment [4] (at 50.0 µM), -8%. For the same compound, the growth inhibition in experiment [5] (setting [7]) was 42%; in experiment [5] (setting [8]) it was 73% (active); in experiment [5] (at 50.0 µM), -4.4%; in experiment [6] (setting [7]), 35%; in experiment [6] (setting [8]), 61%; in experiment [6] (at 50.0 µM) it was 52.5%.
`CC(=O)c1c(C)n(C)c2c1nnc1ccccc12`: the growth inhibition was 53% in experiment [1] (setting [7]); 81% (active) in experiment [1] (setting [8]); 92.3% (active) in experiment [1] (at 50.0 µM); 17% in experiment [2] (setting [7]); 50% in experiment [2] (setting [8]); 36.9% in experiment [2] (at 50.0 µM). The growth inhibition was 6% in experiment [3] (setting [7]); -2% in experiment [3] (setting [8]); 22% in experiment [3] (at 50.0 µM); 9% in experiment [4] (setting [7]); 31% in experiment [4] (setting [8]); 59.4% in experiment [4] (at 50.0 µM). Also, the growth inhibition was 11% in experiment [5] (setting [7]); 48% in experiment [5] (setting [8]); 27.1% in experiment [5] (at 50.0 µM); 19% in experiment [6] (setting [7]); 56% in experiment [6] (setting [8]); 68.4% in experiment [6] (at 50.0 µM).
On to `CN(C)CCC(/C=C/c1ccccc1)=N\Nc1c(F)c(F)c(F)c(F)c1F`, for which the growth inhibition in experiment [1] (setting [7]) was -2%; in experiment [1] (setting [8]), 8%; in experiment [1] (at 50.0 µM) it was 58%; in experiment [2] (setting [7]), -2%; in experiment [2] (setting [8]), 1%; in experiment [2] (at 50.0 µM), 8.9%. The growth inhibition was 2% in experiment [3] (setting [7]); -8% in experiment [3] (setting [8]); 35.4% in experiment [3] (at 50.0 µM); -3% in experiment [4] (setting [7]); 6% in experiment [4] (setting [8]); -3.55% in experiment [4] (at 50.0 µM). Also, the growth inhibition is 1% in experiment [5] (setting [7]); -14% in experiment [5] (setting [8]); 40% in experiment [5] (at 50.0 µM); -4% in experiment [6] (setting [7]); -2% in experiment [6] (setting [8]); 86.8% (active) in experiment [6] (at 50.0 µM).
Turning to `C[C@H](CCC(=O)O)[C@H]1CC[C@H]2[C@@H]3[C@@H](O)C[C@@H]4C[C@H](O)CC[C@]4(C)[C@H]3CC[C@]12C`, the growth inhibition in experiment [1] (setting [7]) is 14%; in experiment [1] (setting [8]), 97% (active); in experiment [1] (at 50.0 µM), 79.9% (active); in experiment [2] (setting [7]) it was 7%; in experiment [2] (setting [8]) it was 96% (active); in experiment [2] (at 50.0 µM) it was 99% (active). Further, the growth inhibition was 19% in experiment [3] (setting [7]); 99% (active) in experiment [3] (setting [8]); 81.3% (active) in experiment [3] (at 50.0 µM); -1% in experiment [4] (setting [7]); 97% (active) in experiment [4] (setting [8]); 76.5% (active) in experiment [4] (at 50.0 µM). In addition, the growth inhibition in experiment [5] (setting [7]) was 21%; in experiment [5] (setting [8]) it was 99% (active); in experiment [5] (at 50.0 µM) it was 98.5% (active); in experiment [6] (setting [7]), 12%; in experiment [6] (setting [8]), 99% (active); in experiment [6] (at 50.0 µM), 88.7% (active).
With `COC(=O)c1n[nH]c(C)c1N=NN1CCC(C(N)=O)CC1`, the growth inhibition was 30% in experiment [1] (setting [7]); 98% (active) in experiment [1] (setting [8]); 98.3% (active) in experiment [1] (at 50.0 µM); -8% in experiment [2] (setting [7]); 99% (active) in experiment [2] (setting [8]); 99.2% (active) in experiment [2] (at 50.0 µM). Further, the growth inhibition was -13% in experiment [3] (setting [7]); 99% (active) in experiment [3] (setting [8]); 98.8% (active) in experiment [3] (at 50.0 µM); -1% in experiment [4] (setting [7]); 99% (active) in experiment [4] (setting [8]); 97.8% (active) in experiment [4] (at 50.0 µM). The growth inhibition in experiment [5] (setting [7]) is -5%; in experiment [5] (setting [8]), 98% (active); in experiment [5] (at 50.0 µM) it was 98.2% (active); in experiment [6] (setting [7]) it was 36%; in experiment [6] (setting [8]) it was 99% (active); in experiment [6] (at 50.0 µM), 99.2% (active).
As to `CCCCCN(CCCCC)CC(O)c1cc2ccccc2c2ccccc12` (configuration not stated), the growth inhibition in experiment [1] (setting [7]) is -1%; in experiment [1] (setting [8]) it was 98% (active); in experiment [1] (at 50.0 µM), 99.3% (active); in experiment [2] (setting [7]), 11%; in experiment [2] (setting [8]), 99% (active); in experiment [2] (at 50.0 µM), 99.4% (active). Moreover, the growth inhibition was 18% in experiment [3] (setting [7]); 100% (active) in experiment [3] (setting [8]); 99.4% (active) in experiment [3] (at 50.0 µM); -12% in experiment [4] (setting [7]); 98% (active) in experiment [4] (setting [8]); 99.2% (active) in experiment [4] (at 50.0 µM). Besides, the growth inhibition in experiment [5] (setting [7]) was -1%; in experiment [5] (setting [8]), 99% (active); in experiment [5] (at 50.0 µM), 99.3% (active); in experiment [6] (setting [7]), 27%; in experiment [6] (setting [8]), 99% (active); in experiment [6] (at 50.0 µM), 99.2% (active).
Turning to `CC(=O)Nc1ccc2c(c1)/C(=N/O)c1ccccc1-2`, the growth inhibition is -5% in experiment [1] (setting [7]); 76% (active) in experiment [1] (setting [8]); 67.2% in experiment [1] (at 50.0 µM); -11% in experiment [2] (setting [7]); 90% (active) in experiment [2] (setting [8]); 42% in experiment [2] (at 50.0 µM). In addition, the growth inhibition in experiment [3] (setting [7]) was -1%; in experiment [3] (setting [8]) it was 89% (active); in experiment [3] (at 50.0 µM) it was 74.9% (active); in experiment [4] (setting [7]), -11%; in experiment [4] (setting [8]), 56%; in experiment [4] (at 50.0 µM), 64.5%. Further, the growth inhibition in experiment [5] (setting [7]) was -3%; in experiment [5] (setting [8]) it was 77% (active); in experiment [5] (at 50.0 µM), 72.4% (active); in experiment [6] (setting [7]), 17%; in experiment [6] (setting [8]), 92% (active); in experiment [6] (at 50.0 µM) it was 77.3% (active).
